Experimental data: PubChem BioAssay (NCI)
About 83,000 compounds went through this panel and 20% of them were active in at least one assay; those are over-represented in the sample as a whole.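 Activity criterion: percent growth below 10, measured after cells in 96-well plates were exposed to a single compound concentration for 48 hours.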 Active and inactive are the calls of the source.

How the values were obtained:
Assay in all cases: NCI-60 one-dose screen, 48 h (100 = growth as untreated, 0 = no growth, -100 = all killed)
Details in all cases: 10 µM
NCI-H23 lung = test system: NCI-H23 lung
NCI-H226 lung = test system: NCI-H226 lung
NCI-H322M lung = test system: NCI-H322M lung
HOP-62 NSCLC = test system: HOP-62 NSCLC
NCI-H460 lung = test system: NCI-H460 lung
HOP-92 NSCLC = test system: HOP-92 NSCLC
NCI-H522 lung = test system: NCI-H522 lung
A549/ATCC NSCLC = test system: A549/ATCC NSCLC
786-0 renal = test system: 786-0 renal
COLO 205 colon = test system: COLO 205 colon
DU-145 prostate = test system: DU-145 prostate
K-562 leukemia = test system: K-562 leukemia
MALME-3M melanoma = test system: MALME-3M melanoma
MDA-MB-231 breast = test system: MDA-MB-231 breast
RXF 393 renal = test system: RXF 393 renal
SF-268 CNS = test system: SF-268 CNS
SF-295 CNS = test system: SF-295 CNS
SF-539 CNS = test system: SF-539 CNS
UACC-257 melanoma = test system: UACC-257 melanoma
M14 melanoma = test system: M14 melanoma

Measured: growth

C[N+]1=C(/C=C/c2ccc(I)cc2)C(C)(C)c2ccccc21
inactive: NCI-H23 lung 82% | NCI-H226 lung 104% | NCI-H322M lung 89.1% | HOP-62 NSCLC 108% | NCI-H460 lung 103% | HOP-92 NSCLC 65% | NCI-H522 lung 68.8% | A549/ATCC NSCLC 109% | 786-0 renal 97.4% | COLO 205 colon 95% | DU-145 prostate 104% | K-562 leukemia 109% | MALME-3M melanoma 86% | MDA-MB-231 breast 67.1% | RXF 393 renal 70.7% | SF-268 CNS 89.9% | SF-295 CNS 100% | SF-539 CNS 98.7% | UACC-257 melanoma 104% | M14 melanoma 91%

COc1cc(C2=Nc3c/c(=C\c4c(O)[nH]c5ccc(Cl)cc45)ccc3=N2)cc(OC)c1OC
active: NCI-H23 lung 2.68% | HOP-62 NSCLC -82% | NCI-H460 lung 8.64% | HOP-92 NSCLC -61.5% | 786-0 renal -6.36% | COLO 205 colon -41.1% | DU-145 prostate 4.46% | MALME-3M melanoma -51.8% | MDA-MB-231 breast 2.35% | RXF 393 renal 1.13% | SF-268 CNS -51.5% | SF-539 CNS -52.4% | UACC-257 melanoma -77% | M14 melanoma -21.6%
inactive: NCI-H226 lung 55.4% | NCI-H322M lung 57.2% | NCI-H522 lung 24.9% | A549/ATCC NSCLC 56.5% | K-562 leukemia 17.3% | SF-295 CNS 83.3%

COc1ccc(-c2cc(/C=C3\C(=O)Nc4cc(Cl)ccc43)[nH]n2)cc1
inactive: NCI-H23 lung 54.1% | NCI-H226 lung 56.1% | NCI-H322M lung 81.9% | HOP-62 NSCLC 45.4% | NCI-H460 lung 22% | HOP-92 NSCLC 51.7% | A549/ATCC NSCLC 44% | 786-0 renal 52.1% | COLO 205 colon 19.4% | DU-145 prostate 26.4% | K-562 leukemia 13.3% | MALME-3M melanoma 29.2% | MDA-MB-231 breast 54.5% | SF-268 CNS 36.5% | UACC-257 melanoma 62.2% | M14 melanoma 35%
active: NCI-H522 lung -14.9% | RXF 393 renal 9.94% | SF-295 CNS 1.51% | SF-539 CNS 4.51%

Cc1cc(C)c(/C=C2\C(=O)Nc3ccc(NC(=O)CCCCCCC(=O)NO)cc32)[nH]1
inactive: NCI-H23 lung 52.4% | NCI-H226 lung 65.6% | NCI-H322M lung 31.3% | HOP-62 NSCLC 34% | NCI-H460 lung 77.4% | A549/ATCC NSCLC 82% | 786-0 renal 72% | DU-145 prostate 19.3% | K-562 leukemia 22.7% | MALME-3M melanoma 18.7% | MDA-MB-231 breast 12% | RXF 393 renal 19.1% | SF-268 CNS 22.8% | SF-295 CNS 30% | SF-539 CNS 15% | M14 melanoma 18.4%
active: HOP-92 NSCLC -30.4% | NCI-H522 lung -10.6% | COLO 205 colon 3.61% | UACC-257 melanoma 0.0206%

CCCCCC(=O)N1c2ccccc2NC2=C(C(=O)CC(c3ccc(OC)c(OC)c3)C2)C1c1ccc(C(F)(F)F)cc1 (stereo not given)
active: RXF 393 renal 1.04%
inactive: NCI-H23 lung 51.5% | NCI-H226 lung 64.8% | NCI-H322M lung 70.6% | HOP-62 NSCLC 54.8% | NCI-H460 lung 76.9% | HOP-92 NSCLC 66.4% | NCI-H522 lung 37.5% | A549/ATCC NSCLC 58.5% | 786-0 renal 65.8% | COLO 205 colon 69.2% | DU-145 prostate 85% | K-562 leukemia 28.4% | MALME-3M melanoma 84.3% | MDA-MB-231 breast 69% | SF-268 CNS 57.3% | SF-295 CNS 36.1% | SF-539 CNS 80.7% | UACC-257 melanoma 41.8% | M14 melanoma 58.3%

CNC(=S)Sc1ccc([N+](=O)[O-])cc1[N+](=O)[O-]
inactive: NCI-H23 lung 83.5% | NCI-H226 lung 78.9% | NCI-H322M lung 99.1% | HOP-62 NSCLC 83% | NCI-H460 lung 102% | HOP-92 NSCLC 23.6% | A549/ATCC NSCLC 80.8% | 786-0 renal 93.9% | DU-145 prostate 38.1% | MALME-3M melanoma 87.1% | MDA-MB-231 breast 50.8% | RXF 393 renal 97.4% | SF-268 CNS 94.2% | SF-295 CNS 95.1% | SF-539 CNS 25.9% | UACC-257 melanoma 62.5% | M14 melanoma 24.3%
active: NCI-H522 lung -57.7% | COLO 205 colon -35.1% | K-562 leukemia 7.74%

Cc1ccc(C(=O)O)c(N)c1C
inactive: NCI-H23 lung 94.4% | NCI-H226 lung 98.6% | NCI-H322M lung 96.1% | HOP-62 NSCLC 90.2% | NCI-H460 lung 108% | HOP-92 NSCLC 98.8% | NCI-H522 lung 87.3% | A549/ATCC NSCLC 111% | 786-0 renal 103% | COLO 205 colon 117% | DU-145 prostate 101% | K-562 leukemia 92.1% | MALME-3M melanoma 85.7% | MDA-MB-231 breast 118% | RXF 393 renal 111% | SF-268 CNS 95.9% | SF-295 CNS 92.6% | SF-539 CNS 103% | UACC-257 melanoma 108% | M14 melanoma 96.4%

COc1ccc(-c2nnc(SC/C(=N\O)c3ccccc3)o2)cc1
inactive: NCI-H23 lung 89.3% | NCI-H226 lung 95.5% | NCI-H322M lung 113% | HOP-62 NSCLC 97.7% | NCI-H460 lung 98.8% | HOP-92 NSCLC 98.4% | NCI-H522 lung 71.4% | A549/ATCC NSCLC 107% | 786-0 renal 97.2% | COLO 205 colon 110% | DU-145 prostate 100% | K-562 leukemia 94.2% | MALME-3M melanoma 109% | MDA-MB-231 breast 92.3% | RXF 393 renal 120% | SF-268 CNS 95.8% | SF-295 CNS 101% | SF-539 CNS 92.7% | UACC-257 melanoma 121% | M14 melanoma 104%

Cc1ccc(/C=C2\CN(Cc3cn(CCNc4ccnc5cc(Cl)ccc45)nn3)C/C(=C\c3ccc(C)cc3)C2=O)cc1
active: NCI-H23 lung -26.8% | NCI-H226 lung -66.9% | NCI-H322M lung 5.6% | HOP-62 NSCLC -64.5% | NCI-H460 lung -51% | HOP-92 NSCLC -42.6% | NCI-H522 lung -49.5% | A549/ATCC NSCLC -17.2% | 786-0 renal -36% | COLO 205 colon -66.7% | DU-145 prostate -98.5% | K-562 leukemia -14.7% | MALME-3M melanoma -14.9% | MDA-MB-231 breast -27.6% | RXF 393 renal -89% | SF-268 CNS -70.7% | SF-295 CNS -58.8% | SF-539 CNS -51.9% | UACC-257 melanoma -41.1% | M14 melanoma -41.7%

N#Cc1c2c([nH]c(=O)c1C(N)=O)CCCCC2
inactive: NCI-H23 lung 100% | NCI-H226 lung 100% | NCI-H322M lung 97.6% | HOP-62 NSCLC 92.4% | NCI-H460 lung 105% | HOP-92 NSCLC 112% | NCI-H522 lung 90.7% | A549/ATCC NSCLC 91.3% | 786-0 renal 98.5% | COLO 205 colon 102% | DU-145 prostate 115% | K-562 leukemia 113% | MALME-3M melanoma 90.5% | MDA-MB-231 breast 102% | RXF 393 renal 108% | SF-268 CNS 103% | SF-295 CNS 101% | SF-539 CNS 95.1% | UACC-257 melanoma 96.7% | M14 melanoma 95.6%

COc1cccc(-c2nnc(COc3ccc(-c4nc5ccc(C)cc5[nH]4)cc3OC)o2)c1
inactive: NCI-H23 lung 88% | NCI-H226 lung 84.6% | NCI-H322M lung 98% | HOP-62 NSCLC 101% | NCI-H460 lung 36.7% | HOP-92 NSCLC 74% | NCI-H522 lung 91.2% | A549/ATCC NSCLC 61.8% | 786-0 renal 81.5% | COLO 205 colon 72.6% | DU-145 prostate 65.2% | K-562 leukemia 13.5% | MALME-3M melanoma 52.8% | MDA-MB-231 breast 64.5% | RXF 393 renal 85.1% | SF-268 CNS 101% | SF-295 CNS 99.2% | SF-539 CNS 57.4% | UACC-257 melanoma 97.1% | M14 melanoma 53.9%

CCc1c(C(=O)NCc2c(O)ccc3cccc(O)c23)[nH]c(C)c1C(C)=O
inactive: NCI-H23 lung 23.4% | NCI-H226 lung 52.7% | NCI-H322M lung 69.5% | HOP-62 NSCLC 59% | NCI-H460 lung 43.4% | HOP-92 NSCLC 32.8% | NCI-H522 lung 11.4% | A549/ATCC NSCLC 27.3% | 786-0 renal 60.9% | COLO 205 colon 69.5% | DU-145 prostate 55.1% | K-562 leukemia 16.8% | MALME-3M melanoma 37.4% | MDA-MB-231 breast 48.3% | RXF 393 renal 58.8% | SF-268 CNS 31.1% | SF-295 CNS 11.8% | SF-539 CNS 56.3% | UACC-257 melanoma 35% | M14 melanoma 30.9%

CC(=O)/C(=C\c1ccc(Cl)cc1)c1ccccc1
active: NCI-H226 lung 8.66% | NCI-H460 lung 6.31% | HOP-92 NSCLC -0.736% | NCI-H522 lung -1.57% | COLO 205 colon -40.5% | DU-145 prostate 0.722% | K-562 leukemia 8.97% | SF-295 CNS -6.11% | SF-539 CNS -1.66% | M14 melanoma 1.53%
inactive: NCI-H23 lung 20.1% | NCI-H322M lung 49.1% | HOP-62 NSCLC 32% | A549/ATCC NSCLC 17.1% | 786-0 renal 22.9% | MALME-3M melanoma 73.1% | MDA-MB-231 breast 19.4% | RXF 393 renal 25.7% | SF-268 CNS 23.9% | UACC-257 melanoma 72.2%
